An excerpt weighted towards active compounds, which were near 2.7% of everything screened.
MRP-1 activ: activators of MRP-1; viability increase, % at 10 µM; H69AR cells + doxorubicin, viability rescue, CellTiter-Glo; 140,000 compounds, 0.61% hits;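 active = viability gain under doxorubicin at or above a set limit, the compound median plus 3 SD, cut at about 4.7% in these data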;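 note: MRP-1 overexpressing cells given doxorubicin 25 µM after compound pretreatment; 18-22 h compound pretreatment then 72 h with doxorubicin before readout; 0% = doxorubicin-only wells and 100% = vehicle-treated cells without doxorubicin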
ERb coact inh: blocks coactivator binding to human estrogen receptor beta; Q92731; TR-FRET ER-beta LBD / SRC1-Cy5 peptide binding; receptor agonist-loaded with 1 µM estradiol; inhibition, % at 25.6 µM; 86,000 compounds, 1.3% hits; AID 633;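 active = compounds whose percent inhibition of the receptor-coactivator binding signal exceeds about 50% in the single-dose screen, limit read from the data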;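 note: 0% = receptor plus peptide wells without compound and 100% = peptide-only wells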
ERa SRC1 pot: ER-alpha (human) coactivator binding potentiation. TR-FRET ERalpha-LBD/SRC-Cy5 coactivator binding, 2 h; 100 = basal binding, no effect. coactivator binding (% of control), % at 25.6 µM. 86,000 compounds, 1.3% hits. AID 639; in the data active = activity above about 200%;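 note: binding measured in presence of low estradiol as agonist stimulus; 0% = peptide alone without receptor and 100% = receptor with peptide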
Target sequence (P03372 whole entry, looked up, the tested form may be a part): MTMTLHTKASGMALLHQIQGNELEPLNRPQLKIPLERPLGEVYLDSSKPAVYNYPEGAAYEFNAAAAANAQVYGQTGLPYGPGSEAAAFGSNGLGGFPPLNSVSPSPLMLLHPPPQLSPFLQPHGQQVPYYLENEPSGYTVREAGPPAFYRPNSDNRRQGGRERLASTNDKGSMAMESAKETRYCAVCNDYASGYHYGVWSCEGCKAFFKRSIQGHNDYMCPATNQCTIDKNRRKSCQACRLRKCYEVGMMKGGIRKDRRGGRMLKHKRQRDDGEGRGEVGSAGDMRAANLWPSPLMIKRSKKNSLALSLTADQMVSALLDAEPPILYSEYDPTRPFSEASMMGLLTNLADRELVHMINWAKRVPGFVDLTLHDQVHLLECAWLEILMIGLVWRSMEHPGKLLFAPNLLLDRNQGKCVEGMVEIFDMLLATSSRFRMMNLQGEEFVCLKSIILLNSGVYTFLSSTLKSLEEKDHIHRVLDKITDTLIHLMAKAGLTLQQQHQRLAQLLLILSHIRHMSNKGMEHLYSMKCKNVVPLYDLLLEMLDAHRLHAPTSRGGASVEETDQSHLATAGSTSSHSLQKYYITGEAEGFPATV
MRP reversal: reverses drug resistance mediated by MRP; H69AR cells + 2 uM doxorubicin, CellTiter-Glo, 72 h; differential viability (reversal), % at 10 µM; 85,000 compounds, 0.04% hits; AID 602;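 active = viability drop by adding the cancer drug above about 55%, with treated viability meeting a 40% cutoff, limit read from the data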;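 note: viability without doxorubicin minus viability with 2 µM doxorubicin for each compound; larger differential means the compound sensitizes cells more to doxorubicin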
ERa SRC1 inh: ER-alpha (human) coactivator binding inhibition; 86,000 compounds, 1.7% hits; AID 629; inhibition, % at 25.6 µM; TR-FRET ER-alpha LBD / SRC-1 peptide, estradiol-bound; P03372; in the data active = inhibition above about 50%;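 note: 0% = receptor plus peptide control and 100% = peptide only without receptor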
Numbers without * were called inactive; nt = not tested or not shown; [ ] = remark or other dose.

SMILES	MRP-1 activ	ERb coact inh	ERa SRC1 pot	MRP reversal	ERa SRC1 inh
Cc1csc(NC(=O)c2cc3c(C)nn(Cc4ccccc4Cl)c3s2)n1	5.0*	nt	nt	nt	nt
O=C(Nc1nc(-c2ccc(S(=O)(=O)N3CCCCCC3)cc2)cs1)c1ccccc1	-1	-4	696*[fluorescence artefact?]	-3	-10
Cc1ccc(NC(=O)CSc2nnnn2-c2ccc3c(c2)OCO3)cc1C	-3	38	330*	3	56*[fluorescence artefact?]
CCC(=O)Oc1ccc(-c2cnc3ccccc3n2)cc1	-2	nt	nt	nt	nt
Cc1nn(C)c(C)c1/C=N/N=C1\CCC2C3CCc4cc(O)ccc4C3CCC12C (centres undefined)	-4	nt	nt	nt	nt
CCOC(=O)c1cnn(-c2ccccc2)c1-n1cccc1C(=O)C(=O)Nc1ccc(OC)cc1	1	nt	nt	nt	nt
Cc1n[nH]c(=S)n(/N=C/c2ccccn2)c1=O	6.0*	0	98	8	-2
COC(=O)C1CCCN1C(=O)COc1ccc(Cl)cc1Br (centres undefined)	1	nt	nt	nt	nt
Cc1cc(NC(=O)CSc2cn(CCNC(=O)c3ccc(Cl)cc3)c3ccccc23)no1	1	44	58	6	70*
CCCCC(=O)Nc1ccc2c(c1)oc1ccccc12	-3	-6	96	-11	2
CCN1CCN(Cc2ccc(NC(=O)Nc3ccccc3Cl)cc2)CC1	-2	11	261*	7	-5
O=C(COc1ccc(Cl)cc1)Nc1nc(-c2ccc(S(=O)(=O)N3CCOCC3)cc2)cs1	-1	19	275*[fluorescence artefact?]	5	12
CCCc1nnc(NC(=O)c2c(O)c3cccc4c3n(c2=O)CCC4)s1	nt	56*[fluorescence artefact?]	93	-2	15
CCOC(=O)c1ccc(NS(=O)(=O)c2ccc(SC)cc2)cc1	-1	-2	50	10	19
O=C(Nc1ccc2c(c1)OCO2)Nc1ccc(Br)cn1	0	33	228*	-24	15
Cc1cccc(-c2cc3nc(C)cc(NCCCN(C)C)n3n2)c1	-4	-7	129	9	2
CCOC(=O)c1cn(-c2ccccc2)nc1-c1cccnc1	0	0	103	4	6
Cn1c(-c2ccc(N)cc2)nc2ccccc21	0	-7	650*[fluorescence artefact?]	5	3
O=C(O)CCCC(=O)Nc1cccc2cccnc12	-1	nt	nt	nt	nt
CC(C)(C)OC(=O)C(Cc1ccc(OC(C)(C)C)cc1)NC(=O)CNC(=O)OCc1ccccc1 (centres undefined)	-2	nt	nt	nt	nt
O=C(NN1C(=O)c2ccccc2NC1c1ccccn1)c1ccc(Br)cc1 (centres undefined)	2	nt	nt	nt	nt
CCOC(=O)c1cc(CC)sc1NC(=O)c1cc(OCC)c(OCC)c(OCC)c1	-1	-4	97	-4	-3
Cn1cnc([N+](=O)[O-])c1Oc1ccc2ccccc2c1	-4	nt	nt	nt	nt
Cc1cc(C)n2nc(C(=O)Nc3ccc4c(c3)OCO4)nc2n1	0	49	48	0	59*[fluorescence artefact?]
Cc1ccc(NC(=O)CCCCCCCCCCC2COCCO2)c(C)c1 (centres undefined)	-2	nt	nt	nt	nt
SMILES	MRP-1 activ	ERb coact inh	ERa SRC1 pot	MRP reversal	ERa SRC1 inh
CCOC(=O)c1c(N)sc(=S)c2c1CCC2	-1	70*	45	9	55*[fluorescence artefact?]
Cc1cccc(C)c1OCC(=O)Nc1nnc(C2CCCO2)s1 (centres undefined)	2	nt	nt	nt	nt
O=C(COc1ccccc1)Nc1nc(-c2ccc(S(=O)(=O)N3CCOCC3)cc2)cs1	0	21	328*[fluorescence artefact?]	-5	19
CCOc1cccc2cc(-c3csc(NC(=O)CCC(=O)N4CCN(C)CC4)n3)c(=O)oc12	nt	0	118	-16	8
COc1cc(NC(=O)c2cccs2)c(OC)cc1NC(=O)CCn1nnc2ccccc21	-2	51*[fluorescence artefact?]	112	-10	-1
CCOc1ccc(OCC)c(NC(=O)CSc2nc3ccccc3c(=O)n2C)c1	-1	31	144	2	50*[fluorescence artefact?]
C/C(=N\NC(=O)c1ccc(Cn2cc([N+](=O)[O-])cn2)o1)c1cccc(NC(=O)c2cccnc2)c1	20*	nt	nt	nt	nt
COc1ccccc1-c1nnc(SCC(=O)NC2CCS(=O)(=O)C2)n1CCc1ccccc1 (centres undefined)	-2	nt	nt	nt	nt
NC1=NC(=O)/C(=C/c2ccccc2OS(=O)(=O)c2ccc3ccccc3c2)S1	-1	nt	nt	nt	nt
Cc1cc(C)nc(N/N=C/c2cccc3ccccc23)n1	5.7*	nt	nt	nt	nt
CNC(=O)CSc1nnc(COc2ccc(Cl)cc2)n1CCOC	9.8*	-12	98	0	-3
O=C(Cn1c(=O)oc2cc(S(=O)(=O)N3CCCC3)ccc21)NC1CCCc2ccccc21 (centres undefined)	-1	67*[fluorescence artefact?]	36	5	89*[fluorescence artefact?]
Cn1cnc2c(sc3nc(N4CCOCC4)c4c(c32)CC(C)(C)OC4)c1=O	nt	12	98	-10	2
COc1ccc(-n2c(SCC(=O)Nc3cc(C)on3)nc3c(c2=O)SCC3)cc1	-1	-1	109	3	-11
CCSc1nnc(NC(=O)C2Cc3ccccc3CN2C(=O)c2ccco2)s1 (centres undefined)	-2	43	128	11	53*
CCCCc1nc2sc3c(SCC(=O)NCc4ccco4)ncnc3c2c2c1CCC2	-5	43	575*[fluorescence artefact?]	-26	34
COc1ccc(NC(=O)COC(=O)CCCN2C(=O)c3ccccc3C2=O)cc1Cl	-1	nt	nt	nt	nt
CCOC(=O)Cc1csc(NC(=O)CSc2nnc(Cc3csc(N)n3)n2C)n1	-2	-9	104	9	-6
Cc1cc(NC(=O)c2oc3ccccc3c2C)ccc1-n1cnnn1	0	50*[fluorescence artefact?]	131	-37	65*[fluorescence artefact?]
O=C(Cn1nnc(-c2ccccc2NC(=O)c2ccco2)n1)NC1CCCCC1	-2	21	288*[fluorescence artefact?]	-15	47
Cc1ccc(S(=O)(=O)CCSc2cccc(C(=O)Nc3ccccc3C(=O)O)c2)cc1	-3	nt	nt	nt	nt
COc1cccc(Cn2nnc(C(=O)Nc3ccc(C)cc3)c2N)c1	1	-1	246*[fluorescence artefact?]	3	-2
Cc1ccc(-c2nnc(SCC(=O)Nc3sc(C)c(C)c3C#N)n2C)cc1	-4	11	248*[fluorescence artefact?]	4	3
CCOC(=O)C1=C(C)OC(N)=C(C#N)C1c1cc2cc(C)ccc2nc1N1CCCCC1 (centres undefined)	-2	32	318*[fluorescence artefact?]	-18	14
Cc1cccc(C(=O)N2CCC(Cc3ccccc3)CC2)c1[N+](=O)[O-]	-1	nt	nt	nt	nt
COc1ccc(-n2c(C)cc(-c3csc(NC(=O)c4ccc(S(=O)(=O)N(C)C)cc4)n3)c2C)cc1	-3	nt	nt	nt	nt
Cc1ccc(OC(=O)C2c3ccccc3Oc3ccccc32)cc1C	-2	nt	nt	nt	nt
COc1nc(-c2ccccc2)ccc1-c1noc(-c2ccccc2)n1	-1	10	166	-11	18
CC(NS(=O)(=O)c1ccc(OCC(=O)Nc2cccc([N+](=O)[O-])c2)cc1)c1ccccc1 (centres undefined)	-2	nt	nt	nt	nt

Screening data (PubChem BioAssay)
